According to PubChem BioAssay (NCI):
The panel holds about 79,000 compounds, 15% with a hit somewhere; the sample as a whole holds those more often. Calls of active or inactive are those of the source. Rule as the data show it: active = growth inhibition above about 70%; inactive = the rest.

Key:
[1] = NCI Yeast Anticancer Drug Screen. Data for the rad52 strain (AID 147);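 also: 0% = growth of vehicle-treated control cultures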; conditions: S. cerevisiae rad52 mutant growth inhibition, hits give high values
Procedure, shortened: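 Growth of repair-deficient yeast cells was compared between compound-treated and vehicle-treated cultures to give percent inhibition.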

[2] = NCI Yeast Anticancer Drug Screen. Data for the wt1 strain (AID 149);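 also: 0% = growth of vehicle-treated wt1 cultures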; conditions: S. cerevisiae wt1 strain (SPY 50644) growth inhibition, hits give high values
Procedure, shortened: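 Yeast wt1 strain exposed to compounds; growth inhibition measured relative to vehicle-treated controls.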

[3] = NCI Yeast Anticancer Drug Screen. Data for the rad50EPP+ strain (AID 151);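 also: 0% = growth of vehicle-treated control cultures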; conditions: S. cerevisiae rad50 mutant strain, hits give high values
Procedure, shortened: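 Measured: growth inhibition of rad50EPP+ yeast. Reference: vehicle-treated controls. Screen uses strains with defined genetic alterations in DNA damage repair or cell cycle control.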

[4] = NCI Yeast Anticancer Drug Screen. Data for the rad50 strain (AID 155);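 also: 0% = growth of vehicle-only cultures of the same strain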; conditions: S. cerevisiae rad50 strain growth inhibition, hits give high values
Procedure, shortened: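 Yeast carrying a defined DNA repair defect were exposed to test compounds, and growth was compared with vehicle-treated controls to give percent inhibition.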

[5] = NCI Yeast Anticancer Drug Screen. Data for the mec2-1 strain (AID 157); conditions: S. cerevisiae mec2-1 strain, hits give high values
Procedure, shortened: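 Compounds were applied to mec2-1 yeast cells. Their growth was then compared with that of vehicle-treated cultures to give growth inhibition.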

[6] = NCI Yeast Anticancer Drug Screen. Data for the rad14 strain (AID 159);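 also: 0% = growth of vehicle-treated control cultures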; conditions: S. cerevisiae rad14 strain growth inhibition, hits give high values
Procedure, shortened: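 Yeast cells carrying a defined DNA-repair defect were exposed to compounds, and growth inhibition was calculated relative to vehicle-treated control cultures.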

[7] = NCI Yeast Anticancer Drug Screen. Data for the sgs1 mgt1 strain (AID 161);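 also: 0% = growth of cultures given vehicle only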; conditions: S. cerevisiae sgs1 mgt1 strain, hits give high values
Procedure, shortened: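 Yeast cells carrying a defined DNA-repair defect were exposed to test compounds. Growth inhibition was measured relative to vehicle-treated controls.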

[8] = NCI Yeast Anticancer Drug Screen. Data for the CLN2oe strain (AID 163);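 also: 0% = growth of vehicle-only control cultures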; conditions: S. cerevisiae CLN2oe strain, hits give high values
Procedure, shortened: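 Cells of an engineered yeast line with disturbed cell-cycle regulation are treated with compound. Inhibition of growth is then calculated relative to the vehicle-treated reference.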

[9] = NCI Yeast Anticancer Drug Screen. Data for the cln2 rad14 strain (AID 165);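 also: 0% = growth equal to vehicle treated cultures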; conditions: S. cerevisiae cln2 rad14 strain, hits give high values
Procedure, shortened: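 Strain: cln2 rad14 yeast, altered in cell cycle control and DNA damage repair. Read-out: growth inhibition vs vehicle.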

[10] = NCI Yeast Anticancer Drug Screen. Data for the bub3 strain (AID 167); conditions: S. cerevisiae bub3 mutant strain, hits give high values
Procedure, shortened: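 Compounds were applied to a genetically altered yeast strain carrying a cell-cycle control defect. Growth inhibition was scored against vehicle-treated controls.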

[11] = NCI Yeast Anticancer Drug Screen. Data for the wt2 strain (AID 169);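 also: 0% = growth of vehicle-treated yeast cultures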; conditions: S. cerevisiae wt2 strain growth inhibition, hits give high values
Procedure, shortened: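 Growth of compound-treated yeast is measured and expressed as inhibition relative to vehicle-only controls.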

[12] = NCI Yeast Anticancer Drug Screen. Data for the mlh1 strain (AID 171);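 also: 0% = growth of vehicle-treated control cultures of the same strain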; conditions: S. cerevisiae mlh1 strain growth inhibition, hits give high values
Procedure, shortened: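 Test agents were incubated with yeast bearing a defined DNA damage repair or cell cycle control alteration; values are growth inhibition normalised to vehicle-treated cultures.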

[13] = NCI Yeast Anticancer Drug Screen. Data for the sgs1 strain (AID 173);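 also: 0% = growth of vehicle-only control cultures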; conditions: S. cerevisiae sgs1 mutant, hits give high values
Procedure, shortened: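 Strain with an altered DNA repair or cell cycle pathway exposed to compound. Growth then measured. Value = inhibition versus vehicle control.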

[14] = NCI Yeast Anticancer Drug Screen. Data for the mlh1 rad18 strain (AID 175); conditions: S. cerevisiae mlh1 rad18 strain growth inhibition, hits give high values
Procedure, shortened: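 A repair-deficient yeast strain is exposed to test compound, and growth is scored relative to vehicle-treated controls.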

[15] = NCI Yeast Anticancer Drug Screen. Data for the rad18 strain (AID 177); conditions: S. cerevisiae rad18 mutant growth inhibition, hits give high values
Procedure, shortened: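 DNA-repair-defective yeast; compound treatment; growth inhibition scored against vehicle.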

[16] = at 5.0 µM (retest, dose inferred, filed as 0.5)
[17] = at 50.0 µM (retest, dose inferred, filed as 5.0)

Measured: growth inhibition

Cc1ccc(NC(c2ccccc2)c2ccc3cccnc3c2O)cc1 (stereo not drawn)
inactive: [1]; at 1.2 µM -1% | [1]; at 3.7 µM 0% | [1]; at 11.0 µM -1% | [1]; at 33.0 µM -1% | [1]; at 100.0 µM -2% | [2]; at 1.2 µM 1% | [2]; at 3.7 µM 4% | [2]; at 11.0 µM 4% | [2]; at 33.0 µM 1% | [2]; at 100.0 µM 1% | [3]; at 1.2 µM -3% | [3]; at 3.7 µM -1% | [3]; at 11.0 µM -4% | [3]; at 33.0 µM -3% | [3]; at 100.0 µM -2% | [4]; at 1.2 µM 1% | [4]; at 3.7 µM -2% | [4]; [16] 18% | [4]; at 11.0 µM 6% | [4]; at 33.0 µM -2% | [4]; [17] 29% | [4]; at 50.0 µM 67.1% | [4]; at 100.0 µM -3% | [5]; at 1.2 µM 1% | [5]; at 3.7 µM 2% | [5]; [16] 5% | [5]; at 11.0 µM 1% | [5]; at 33.0 µM 2% | [5]; [17] 6% | [5]; at 50.0 µM 50.6% | [5]; at 100.0 µM 12% | [6]; at 1.2 µM 0% | [6]; at 3.7 µM -1% | [6]; at 11.0 µM 1% | [6]; at 33.0 µM -26% | [6]; at 100.0 µM 2% | [7]; [16] 9% | [7]; [17] 10% | [8]; at 1.2 µM 0% | [8]; at 3.7 µM -1% | [8]; at 11.0 µM 0% | [8]; at 33.0 µM 2% | [8]; at 100.0 µM 5% | [9]; [16] 48% | [9]; [17] 45% | [9]; at 50.0 µM 59.9% | [10]; at 1.2 µM -8% | [10]; at 3.7 µM -1% | [10]; [16] -18% | [10]; at 11.0 µM -31% | [10]; at 33.0 µM 8% | [10]; [17] -3% | [10]; at 50.0 µM 56.5% | [10]; at 100.0 µM 3% | [11]; at 1.2 µM 0% | [11]; at 3.7 µM 1% | [11]; at 11.0 µM -1% | [11]; at 33.0 µM -1% | [11]; at 100.0 µM -2% | [12]; at 1.2 µM 2% | [12]; at 3.7 µM 2% | [12]; at 11.0 µM 3% | [12]; at 33.0 µM -22% | [12]; at 100.0 µM 9% | [13]; at 1.2 µM 2% | [13]; at 3.7 µM 3% | [13]; at 11.0 µM 3% | [13]; at 33.0 µM 0% | [13]; at 100.0 µM -3% | [14]; [16] 5% | [14]; [17] 10% | [14]; at 50.0 µM 33% | [15]; at 1.2 µM -15% | [15]; at 3.7 µM 3% | [15]; at 11.0 µM -10% | [15]; at 33.0 µM -2% | [15]; at 100.0 µM -12%
active: [7]; at 50.0 µM 79.7%
